Experimental data reported in PubChem BioAssay (NCATS).
“And” between values parts separate entries of the source, which are not always exact repeats. Equal values may be shown once. Records with an inconclusive call do not appear. The source made the active and inactive calls. Calls come from the whole dose curve; as a rule, active = well fitted curve in the direction sought with a large enough effect; inconclusive = small, poorly fitted or top-dose-only effect, or another doubt; inactive = no such curve, though single readings can be large; an effect the other way counts as inactive or inconclusive.

Assays:
[1] = biological target: Cellular tumor antigen p53 (Homo sapiens) (UniProt P04637); assay: Primary qHTS for small molecule compounds that upregulate eGFP-tagged delta133p53alpha (in N-terminal) cells. (AID 2060322); conditions: NCI-H358 eGFP-delta133p53alpha fluorescence, 24 h; activation: active compounds read high; note: nearly all actives have a fitted effect of over 75% in size; note: potency is the fitted concentration of half-maximal effect;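 for activation: series mostly up to about 56 µM; 0% = DMSO vehicle and 100% = reference activator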
Sequence of Cellular tumor antigen p53 (Homo sapiens) (P04637 whole entry, looked up): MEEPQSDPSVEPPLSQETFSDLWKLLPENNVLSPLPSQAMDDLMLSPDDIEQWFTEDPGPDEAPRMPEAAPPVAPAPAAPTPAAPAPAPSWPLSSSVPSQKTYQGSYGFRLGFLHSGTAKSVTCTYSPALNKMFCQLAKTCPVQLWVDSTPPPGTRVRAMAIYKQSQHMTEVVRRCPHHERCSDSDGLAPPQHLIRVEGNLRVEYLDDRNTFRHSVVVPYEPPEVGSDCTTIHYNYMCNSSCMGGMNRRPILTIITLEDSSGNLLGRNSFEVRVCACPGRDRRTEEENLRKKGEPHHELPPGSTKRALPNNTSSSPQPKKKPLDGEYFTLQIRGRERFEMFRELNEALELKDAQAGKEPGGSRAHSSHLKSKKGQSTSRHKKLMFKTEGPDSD
Outline: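 NCI-H358 cells pre-induced 24 h with 10 ng/ml doxycycline to express N-terminal eGFP-delta133p53alpha, then dosed 24 h at 37C without doxycycline; fixed, Hoechst-stained, GFP intensity by laser scanning cytometry, normalized to DMSO (0%) and 57.5 uM 5-azacytidine (100%).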

[2] = biological target: Aldehyde dehydrogenase, mitochondrial (Homo sapiens) (UniProt P05091); assay: qHTS for Inhibitors of the Aldehyde Dehydrogenase Family (ALDH2) Primary screen (AID 2061308);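 note: plate controls were vehicle for no effect and reference inhibitor for full effect; nearly all actives have a fitted effect of over 55% in size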
[3] = biological target: Retinaldehyde dehydrogenase 3 (Homo sapiens) (UniProt P47895); assay: qHTS for Inhibitors of the Aldehyde Dehydrogenase Family (ALDH1A3) Validation screen (AID 2061312); note: % is set by controls: 0 for no effect and ±100 for the full control effect; nearly all actives have a fitted effect of over 45% in size
[4] = biological target: Retinaldehyde dehydrogenase 3 (Homo sapiens) (UniProt P47895); assay: qHTS for Inhibitors of the Aldehyde Dehydrogenase Family (ALDH1A3) Primary screen (AID 2061315);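 note: plate controls were DMSO vehicle for no effect and reference inhibitor for full effect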

COc1ccc(NC(=O)c2ccc(-c3ccc(-c4nnc(C)o4)cc3C)cc2)cc1N1CCN(C)CC1
inactive: activation [1] -6.21% | Potency [2] | Potency [3] | Potency [4]

c1ccc(-c2csc(N3CCOCC3)n2)cc1
inactive: activation [1] -7.16% | Potency [2] | Potency [3] | Potency [4]

CCN[C@@H]1C[C@H](N)[C@@H](O[C@H]2OC(CN)=CC[C@H]2N)[C@H](O)[C@H]1O[C@H]1OC[C@](C)(O)[C@H](NC)[C@H]1O
inactive: activation [1] 10.5% and 9.67% | Potency [2] | Potency [3] | Potency [4]

N[C@@H](CC(=O)Nc1ccc(Oc2cc(F)c(F)cc2Br)cc1)C(=O)O
inactive: activation [1] -8.11% | Potency [2] | Potency [3] | Potency [4]

COC1CCN(c2cccc(-c3cc(NC(C)=O)nc(-n4nc(C)cc4C)n3)n2)CC1
inactive: activation [1] -8.59% | Potency [2] | Potency [3] | Potency [4]

CNC(=O)c1ccc2cc([C@@]3(O)CCn4cncc43)ccc2c1
inactive: activation [1] -9.55% | Potency [2] | Potency [3] | Potency [4]

CC(=O)[C@H]1CC[C@H]2[C@@H]3C=CC4=CC(=O)CC[C@@]4(C)[C@@H]3CC[C@]12C
inactive: activation [1] -8.47% and 12.4% | Potency [2] | Potency [3] | Potency [4]

CC(C)(C)NCC(O)COc1cccc2c1CCCC2=O (stereo not drawn)
inactive: activation [1] -7.64% | Potency [2] | Potency [3] | Potency [4]

CCN(CC)C(=O)Nc1ccc(OCC(O)CNC(C)(C)C)c(C(C)=O)c1 (stereo not drawn)
inactive: activation [1] -6.69% and 4.3% | Potency [2] | Potency [3] | Potency [4]

Cc1cc(N2CCN([C@@H]3CN[C@H](C(=O)N4CCSC4)C3)CC2)n(-c2ccccc2)n1
inactive: activation [1] -1.91% | Potency [2] | Potency [3] | Potency [4]

CCOC(=O)[C@H](CCc1ccccc1)CC1(C(=O)N[C@H]2CCc3ccccc3N(CC(=O)O)C2=O)CCCC1
inactive: activation [1] 6.21% | Potency [2] | Potency [3] | Potency [4]

Cn1nc(C(C)(C)C)cc1C(=O)NC(Cc1cccc(Cl)c1)C(=O)NCC#N (stereo not drawn)
inactive: activation [1] -4.3% | Potency [2] | Potency [3] | Potency [4]

CCCCCCOC(=O)/N=C(\N)c1ccc(NCc2nc3cc(C(=O)N(CCC(=O)OCC)c4ccccn4)ccc3n2C)cc1
inactive: activation [1] -0.955% | Potency [2] | Potency [3] | Potency [4]

O=C(O)c1cccc(S(=O)(=O)N2CCc3ccccc3C2)c1
inactive: activation [1] -7.64% | Potency [2] | Potency [3] | Potency [4]

O=C(Nc1cccnn1)N1CCN(c2nccc(-c3ccc(F)c(F)c3)n2)CC1
inactive: activation [1] 0.477% | Potency [2] | Potency [3] | Potency [4]

Cc1noc(C)c1-c1cc(O)cc(C(O)c2ccccc2)c1 (stereo not drawn)
inactive: activation [1] 10.1% | Potency [2] | Potency [3] | Potency [4]

COc1cccc(CNc2ccc(S(=O)(=O)Nc3nc4ccccc4s3)cc2)c1O
inactive: activation [1] -10.5% | Potency [2] | Potency [3] | Potency [4]

CNC(=O)COC(=O)NCCC1CCN(c2cccc(C)n2)CC1
inactive: activation [1] 6.21% | Potency [2] | Potency [3] | Potency [4]

CC[C@H]1OC(=O)[C@H](C)[C@@H](O[C@H]2C[C@@](C)(OC)[C@@H](O)[C@H](C)O2)[C@H](C)[C@@H](O[C@@H]2O[C@H](C)C[C@H](N(C)C)[C@H]2O)[C@@](C)(O)C[C@@H](C)[C@@H]2N[C@@H](COCCOC)OC([C@H]2C)[C@]1(C)O
inactive: activation [1] 7.16% | Potency [2] | Potency [3] | Potency [4]

Cc1ccccc1NC(=O)Nc1ccc(CN2C(=O)N([C@@H](CC(C)C)C(=O)N[C@@H](CC(=O)O)c3ccccc3)C(=O)C2(C)C)cc1
inactive: activation [1] -2.86% | Potency [2] | Potency [3] | Potency [4]

CCOC(=O)N1CCC(NCCNC(=O)c2ccccc2C)CC1
inactive: activation [1] 6.68% | Potency [2] | Potency [3] | Potency [4]

CC(C)[C@@H](C)/C=C/[C@@H](C)[C@H]1CC[C@H]2C3=CC=C4C[C@@H](O)CC[C@]4(C)[C@H]3CC[C@]12C
inactive: activation [1] 14.3% | Potency [2] | Potency [3] | Potency [4]

O=C(c1cc(Cc2n[nH]c(=O)c3ccccc23)ccc1F)N1CCCNCC1
inactive: activation [1] -4.3% | Potency [2] | Potency [3] | Potency [4]

NS(=O)(=O)c1ccc(N2N=C(c3ccccc3)CC2c2ccccc2)cc1 (stereo not drawn)
inactive: activation [1] -18.6% | Potency [2] | Potency [3] | Potency [4]

OC1CCC(Nc2nc(-c3ccccc3)nc3[nH]ccc23)CC1 (stereo not drawn)
inactive: activation [1] -8.11% | Potency [2] | Potency [3] | Potency [4]

CCC(C)c1ccc(NC(=O)Cn2cnc3c2c(=O)n(C)c(=O)n3C)cc1 (stereo not drawn)
inactive: activation [1] 11.5% | Potency [2] | Potency [3] | Potency [4]

O=S(=O)(Cc1ccccc1)Nc1ccc(-c2ccc3c(cnn3-c3ccc(F)cc3)c2)c(C(F)(F)F)c1
inactive: activation [1] -1.91% | Potency [2] | Potency [3] | Potency [4]

COc1c(C)cnc(Cn2cc(C#CCC(C)(C)O)c3c(Cl)nc(N)nc32)c1C
inactive: activation [1] -10% | Potency [2] | Potency [3] | Potency [4]

O=C(Nc1ccccc1Br)NC1CCN(c2ccc(C(F)(F)F)cn2)C1 (stereo not drawn)
inactive: activation [1] 0.477% | Potency [2] | Potency [3] | Potency [4]

Cc1ccc(C2(C(=O)N3CCC(n4nc(-c5ccccc5)oc4=O)CC3)CC2)cc1
inactive: activation [1] -1.91% | Potency [2] | Potency [3] | Potency [4]

CC(C)CCNC(=O)c1ccc2c(c1)nc(Nc1n[nH]c3ccc(-c4ccccc4OC(F)(F)F)cc13)n2C1CCC(O)CC1 (stereo not drawn)
inactive: activation [1] 6.21% | Potency [2] | Potency [3] | Potency [4]

CC(C)C(=O)Oc1ccc(CO)cc1[C@H](CCN(C(C)C)C(C)C)c1ccccc1
inactive: activation [1] 16.6% and 0.955% | Potency [2] | Potency [3] | Potency [4]

Cn1c2ccc(F)cc2c2c(C(=O)N3CCCC3)cn(-c3ccccc3)c(=O)c21
inactive: activation [1] -5.25% | Potency [2] | Potency [3] | Potency [4]

COc1ccc(-c2nc(-c3ccc(-c4cccc(Cl)c4)o3)[nH]c2-c2ccc(OC)cc2)cc1
inactive: activation [1] -3.82% | Potency [2] | Potency [3] | Potency [4]

CCOc1ccc(NC(=S)N2CCC(C(O)(c3ccccc3)c3ccccc3)CC2)cc1
inactive: activation [1] -0.955% | Potency [2] | Potency [3] | Potency [4]

COc1ccc([C@H](Cc2ccncc2)c2ccccc2)cc1OC1CCCC1
inactive: activation [1] -2.86% | Potency [2] | Potency [3] | Potency [4]

O=C(Nc1ccc(-n2nc(C(F)(F)F)cc2C(F)(F)F)cc1)c1ccncc1F
inactive: activation [1] -5.25% | Potency [2] | Potency [3] | Potency [4]

COC(=O)c1sccc1S(=O)(=O)Nc1ccc(Nc2ccccc2)cc1OC
inactive: activation [1] -5.73% | Potency [2] | Potency [3] | Potency [4]

O=C(O)CCc1ccc(NCc2cccc3c2CCCN3CCOc2ccccc2)cc1F
inactive: activation [1] 2.39% | Potency [2] | Potency [3] | Potency [4]

O=C(CCCCN1CCOCC1)Nc1ccc(-c2cccnc2)cc1
inactive: activation [1] -8.11% | Potency [2] | Potency [3] | Potency [4]

Clc1ccccc1CNCC1CCC(CNCc2ccccc2Cl)CC1 (stereo not drawn)
inactive: activation [1] 29.6% | Potency [2] | Potency [3] | Potency [4]

O=C1C(Cc2ccc(O)cc2)N2C(=O)CCN(C(=O)NCc3ccccc3)C2CN1Cc1cccc2ccccc12 (stereo not drawn)
inactive: activation [1] 19.6% | Potency [2] | Potency [3] | Potency [4]

c1ccc(Nc2nc3c(s2)CCCc2[nH]ncc2-3)nc1
inactive: activation [1] 8.59% | Potency [2] | Potency [3] | Potency [4]

O=C(CNC(=O)c1cccc(C(F)(F)F)c1)N[C@@H]1CCN(Cc2ccc(Cl)cc2)C1
inactive: activation [1] -2.86% | Potency [2] | Potency [3] | Potency [4]

CCCCc1ccc(C(=O)Nc2cc(-c3ccc(Cl)cc3)nn2-c2ccc(Cl)cc2)cc1
inactive: activation [1] 6.68% | Potency [2] | Potency [3] | Potency [4]

CS(=O)(=O)c1ccccc1N1CCN(c2nc3c(c(=O)[nH]2)CSCC3)CC1
inactive: activation [1] 11.5% | Potency [2] | Potency [3] | Potency [4]

COc1ccc([C@@H]2N[C@H](C(=O)O)Cc3c2[nH]c2ccccc32)cc1CN1CCN(c2ccccc2F)CC1
inactive: activation [1] 26.7% | Potency [2] | Potency [3] | Potency [4]

O=C(Nc1ccc(C(F)(F)F)cn1)N1CCN(c2ncccc2C(F)(F)F)CC1
inactive: activation [1] -3.34% | Potency [2] | Potency [3] | Potency [4]

COc1ccc(CN2CCN(C(=O)CCNC(=O)c3ccc(C(C)(C)C)cc3)CC2)cc1
inactive: activation [1] -7.16% | Potency [2] | Potency [3] | Potency [4]

NS(=O)(=O)c1ccc(NC(=O)Nc2ccc(F)cc2)cc1
inactive: activation [1] -7.64% | Potency [2] | Potency [3] | Potency [4]

CNc1cc2[nH]c(=O)n(-c3ccc(NC(=O)NS(=O)(=O)c4ccc(Cl)s4)cc3)c(=O)c2cc1F
inactive: activation [1] 8.11% | Potency [2] | Potency [3] | Potency [4]

O=S(=O)(Nc1ccccc1N1CCCCC1)c1ccc(Cl)s1
inactive: activation [1] -11.9% | Potency [2] | Potency [3] | Potency [4]

COCc1c(Cl)ccc2c1CC[C@H]2c1ncc[nH]1
inactive: activation [1] 11% | Potency [2] | Potency [3] | Potency [4]

CNC(=O)O[C@H]1COc2ccc(N3CCN(C4COC4)CC3)cc2[C@@H]1NC(=O)c1ccc(F)cc1
inactive: activation [1] -1.43% | Potency [2] | Potency [3] | Potency [4]

FC(F)(F)c1cc(C(F)(F)F)c2ccc3nc(-c4nnco4)cn3c2n1
inactive: activation [1] 5.73% | Potency [2] | Potency [3] | Potency [4]

COc1ccccc1Oc1ccc(N(Cc2cccnc2)S(=O)(=O)CC(F)(F)F)cc1
inactive: activation [1] -6.21% | Potency [2] | Potency [3] | Potency [4]

CCN1CCN(Cc2ccc(NC(=O)c3ccc(C)c(Oc4ncnc5[nH]c(C)cc45)c3)cc2C(F)(F)F)CC1
active: Potency [1] 23.9 µM
inactive: Potency [2] | Potency [3] | Potency [4]
